# Assay results published in PubChem BioAssay AID1159580 (chemical genetic matrix, 2015).
# Among all 5,500 compounds or so, about 2,000 (36%) were called active. Another 18% or so got no clear call; they are omitted. Some of the results follow. A number with no mark means an inactive call. Rule as the data show it: active = normalized growth mostly below about 0.91 (no sharp cut-off); inconclusive = no clear call, values can overlap the other calls; inactive = mostly above about 0.92.
# Experiment: chemical genetic growth profiling, strain panel (AID 1159580);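 also: tested at 20 µM; growth read once vehicle control cultures reached saturation at 30 °C; 1 = growth at the plate median or of vehicle wells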
# Details: growth OD
structure (smiles),measurement,setting,value
CC(=O)[C@H]1CCC2C3CCC4=CC(=O)CC[C@]4(C)C3CC[C@@]21C (some centres not stated),normalized growth,"S. cerevisiae deletion strains, locus YJR075W, strain HOC1, stronger effect = lower value",0.949
same,normalized growth,"S. cerevisiae deletion strains, locus YKL009W, strain mrt4, stronger effect = lower value",0.914
same,normalized growth,"S. cerevisiae deletion strains, locus YKL068W, stronger effect = lower value",0.947
same,normalized growth,"S. cerevisiae deletion strains, locus YKL085W, strain MDH1 (second series), stronger effect = lower value",0.929 (active)
same,normalized growth,"S. cerevisiae deletion strains, locus YKL085W, strain MDH1, stronger effect = lower value",0.929 (active)
same,normalized growth,"S. cerevisiae deletion strains, locus YKL160W, strain elf1, stronger effect = lower value",0.913
same,normalized growth,"S. cerevisiae deletion strains, locus YKL190W, strain CNB1, stronger effect = lower value",0.978
same,normalized growth,"S. cerevisiae deletion strains, locus YKR001C, strain vps1, stronger effect = lower value",0.704 (active)
same,normalized growth,"S. cerevisiae deletion strains, locus YKR026C, strain gcn3, stronger effect = lower value",0.981
same,normalized growth,"S. cerevisiae deletion strains, locus YKR091W, strain srl3, stronger effect = lower value",0.977
same,normalized growth,"S. cerevisiae deletion strains, locus YLL001W, strain dnm1, stronger effect = lower value",0.989
same,normalized growth,"S. cerevisiae deletion strains, locus YLL026W, stronger effect = lower value",0.978
same,normalized growth,"S. cerevisiae deletion strains, locus YLL041C, strain sdh2, stronger effect = lower value",0.977
same,normalized growth,"S. cerevisiae deletion strains, locus YLR027C, strain aat2, stronger effect = lower value",0.95
same,normalized growth,"S. cerevisiae deletion strains, locus YLR039C, strain RIC1, stronger effect = lower value",0.447 (active)
same,normalized growth,"S. cerevisiae deletion strains, locus YLR058C, strain SHM2, stronger effect = lower value",0.974
same,normalized growth,"S. cerevisiae deletion strains, locus YLR102C, strain apc9, stronger effect = lower value",0.942
same,normalized growth,"S. cerevisiae deletion strains, locus YLR113W, strain HOG1, stronger effect = lower value",0.958
same,normalized growth,"S. cerevisiae deletion strains, locus YLR221C, strain rsa3, stronger effect = lower value",0.955
same,normalized growth,"S. cerevisiae deletion strains, locus YLR258W, strain gsy2, stronger effect = lower value",0.962
same,normalized growth,"S. cerevisiae deletion strains, locus YLR262C, strain YPT6 (second series), stronger effect = lower value",0.475 (active)
same,normalized growth,"S. cerevisiae deletion strains, locus YLR262C, strain YPT6, stronger effect = lower value",0.494 (active)
same,normalized growth,"S. cerevisiae deletion strains, locus YLR268W, strain sec22, stronger effect = lower value",0.718 (active)
same,normalized growth,"S. cerevisiae deletion strains, locus YLR320W, strain mms22, stronger effect = lower value",0.615 (active)
same,normalized growth,"S. cerevisiae deletion strains, locus YLR330W, strain CHS5, stronger effect = lower value",0.978
same,normalized growth,"S. cerevisiae deletion strains, locus YLR342W, strain FKS1 (second series), stronger effect = lower value",0.814
same,normalized growth,"S. cerevisiae deletion strains, locus YLR342W, strain FKS1, stronger effect = lower value",0.94
same,normalized growth,"S. cerevisiae deletion strains, locus YLR357W, strain rsc2, stronger effect = lower value",1.05
same,normalized growth,"S. cerevisiae deletion strains, locus YLR370C, strain arc18, stronger effect = lower value",0.957
same,normalized growth,"S. cerevisiae deletion strains, locus YLR371W, strain rom2, stronger effect = lower value",0.904 (active)
same,normalized growth,"S. cerevisiae deletion strains, locus YLR384C, strain iki3, stronger effect = lower value",0.968
same,normalized growth,"S. cerevisiae deletion strains, locus YLR418C, strain cdc73, stronger effect = lower value",0.441 (active)
same,normalized growth,"S. cerevisiae deletion strains, locus YML016C, strain PPZ1, stronger effect = lower value",0.963
same,normalized growth,"S. cerevisiae deletion strains, locus YML032C, strain rad52, stronger effect = lower value",0.76 (active)
same,normalized growth,"S. cerevisiae deletion strains, locus YML120C, strain ndi1, stronger effect = lower value",0.966
same,normalized growth,"S. cerevisiae deletion strains, locus YML124C, strain tub3, stronger effect = lower value",0.942
same,normalized growth,"S. cerevisiae deletion strains, locus YMR058W, strain fet3, stronger effect = lower value",0.923
same,normalized growth,"S. cerevisiae deletion strains, locus YMR078C, strain ctf18, stronger effect = lower value",0.724 (active)
same,normalized growth,"S. cerevisiae deletion strains, locus YMR125W, strain sto1, stronger effect = lower value",0.942
same,normalized growth,"S. cerevisiae deletion strains, locus YMR129W, stronger effect = lower value",0.976
same,normalized growth,"S. cerevisiae deletion strains, locus YMR205C, strain PFK2, stronger effect = lower value",0.813 (active)
same,normalized growth,"S. cerevisiae deletion strains, locus YMR223W, strain ubp8, stronger effect = lower value",0.782 (active)
same,normalized growth,"S. cerevisiae deletion strains, locus YMR231W, strain pep5, stronger effect = lower value",0.96
same,normalized growth,"S. cerevisiae deletion strains, locus YMR263W, strain SAP30, stronger effect = lower value",0.973
same,normalized growth,"S. cerevisiae deletion strains, locus YMR307W, strain GAS1, stronger effect = lower value",0.78
same,normalized growth,"S. cerevisiae deletion strains, locus YNL067W, strain RPL9B, stronger effect = lower value",0.952
same,normalized growth,"S. cerevisiae deletion strains, locus YNL071W, strain lat1, stronger effect = lower value",0.632 (active)
same,normalized growth,"S. cerevisiae deletion strains, locus YNL128W, strain TEP1, stronger effect = lower value",0.99
same,normalized growth,"S. cerevisiae deletion strains, locus YNL153C, strain GIM3, stronger effect = lower value",0.967
same,normalized growth,"S. cerevisiae deletion strains, locus YNL183C, strain NPR1, stronger effect = lower value",0.933
same,normalized growth,"S. cerevisiae deletion strains, locus YNL209W, strain ssb2, stronger effect = lower value",0.991
same,normalized growth,"S. cerevisiae deletion strains, locus YNL233W, strain BNI4, stronger effect = lower value",0.947
same,normalized growth,"S. cerevisiae deletion strains, locus YNL248C, strain rpa49, stronger effect = lower value",0.94
same,normalized growth,"S. cerevisiae deletion strains, locus YNL250W, strain rad50, stronger effect = lower value",0.917
same,normalized growth,"S. cerevisiae deletion strains, locus YNL271C, strain bni1, stronger effect = lower value",0.889 (active)
same,normalized growth,"S. cerevisiae deletion strains, locus YNL298W, strain CLA4, stronger effect = lower value",0.865 (active)
same,normalized growth,"S. cerevisiae deletion strains, locus YNL307C, strain MCK1, stronger effect = lower value",0.185 (active)
same,normalized growth,"S. cerevisiae deletion strains, locus YNL322C, strain KRE1 (second series), stronger effect = lower value",1
same,normalized growth,"S. cerevisiae deletion strains, locus YNL322C, strain KRE1, stronger effect = lower value",0.989
same,normalized growth,"S. cerevisiae deletion strains, locus YNR049C, strain mso1, stronger effect = lower value",0.975
same,normalized growth,"S. cerevisiae deletion strains, locus YNR052C, strain pop2, stronger effect = lower value",0.733 (active)
same,normalized growth,"S. cerevisiae deletion strains, locus YOL006C, strain TOP1, stronger effect = lower value",0.652
same,normalized growth,"S. cerevisiae deletion strains, locus YOL012C, strain htz1",0.798
same,normalized growth,"S. cerevisiae deletion strains, locus YOL147C, strain pex11, stronger effect = lower value",0.527 (active)
same,normalized growth,"S. cerevisiae deletion strains, locus YOR001W, strain rrp6, stronger effect = lower value",0.934
same,normalized growth,"S. cerevisiae deletion strains, locus YOR061W, strain CKA2, stronger effect = lower value",0.964
same,normalized growth,"S. cerevisiae deletion strains, locus YOR069W, strain VPS5, stronger effect = lower value",0.978
same,normalized growth,"S. cerevisiae deletion strains, locus YOR070C, strain gyp1, stronger effect = lower value",0.955
same,normalized growth,"S. cerevisiae deletion strains, locus YOR080W, strain dia2, stronger effect = lower value",0.993
same,normalized growth,"S. cerevisiae deletion strains, locus YOR083W, strain WHI5, stronger effect = lower value",0.941
same,normalized growth,"S. cerevisiae deletion strains, locus YOR106W, strain vam3, stronger effect = lower value",0.95
same,normalized growth,"S. cerevisiae deletion strains, locus YOR136W, strain idh2, stronger effect = lower value",0.943
same,normalized growth,"S. cerevisiae deletion strains, locus YOR144C, strain elg1, stronger effect = lower value",0.852 (active)
same,normalized growth,"S. cerevisiae deletion strains, locus YOR184W, strain ser1, stronger effect = lower value",0.284 (active)
same,normalized growth,"S. cerevisiae deletion strains, locus YOR231W, strain MKK1, stronger effect = lower value",0.937
same,normalized growth,"S. cerevisiae deletion strains, locus YOR265W, strain rbl2, stronger effect = lower value",0.967
same,normalized growth,"S. cerevisiae deletion strains, locus YOR270C, strain vph1, stronger effect = lower value",0.704 (active)
same,normalized growth,"S. cerevisiae deletion strains, locus YOR290C, strain snf2, stronger effect = lower value",0.926
same,normalized growth,"S. cerevisiae deletion strains, locus YOR316C, strain cot1, stronger effect = lower value",0.884 (active)
same,normalized growth,"S. cerevisiae deletion strains, locus YPL051W, strain arl3, stronger effect = lower value",0.903 (active)
same,normalized growth,"S. cerevisiae deletion strains, locus YPL055C, strain LGE1, stronger effect = lower value",0.929
same,normalized growth,"S. cerevisiae deletion strains, locus YPL078C, strain atp4, stronger effect = lower value",0.874 (active)
same,normalized growth,"S. cerevisiae deletion strains, locus YPL106C, strain sse1, stronger effect = lower value",1.05
same,normalized growth,"S. cerevisiae deletion strains, locus YPL240C, strain hsp82, stronger effect = lower value",0.964
same,normalized growth,"S. cerevisiae deletion strains, locus YPL241C, strain CIN2, stronger effect = lower value",0.977
same,normalized growth,"S. cerevisiae deletion strains, locus YPL256C, strain CLN2, stronger effect = lower value",0.981
same,normalized growth,"S. cerevisiae deletion strains, locus YPR119W, strain clb2, stronger effect = lower value",0.919 (active)
same,normalized growth,"S. cerevisiae deletion strains, locus YPR141C, strain kar3, stronger effect = lower value",0.937
same,normalized growth,"S. cerevisiae deletion strains, locus YPR163C, strain tif3, stronger effect = lower value",0.527 (active)
same,normalized growth,"S. cerevisiae deletion strains, locus YPR167C, strain met16, stronger effect = lower value",0.945
same,normalized growth,"S. cerevisiae deletion strains, strain wtn01, stronger effect = lower value",0.789 (active)
same,normalized growth,"S. cerevisiae strains, strain wild type, stronger effect = lower value",0.974
